# Reference: paper PMC6792352, “Limited Chemical Structural Diversity Found to Modulate Thyroid Hormone Receptor in the Tox21 Chemical Library” (Environmental Health Perspectives, 2019)
# System: thyroid hormone receptor (endogenous TRα and TRβ)
# Set-up: species or system GH3-TRE-Luc (rat pituitary); GH3-TRE-Luc luciferase reporter, antagonist mode against 1 nM T3, loss of signal, qHTS
# Details: read-out: Average AC50 (uM) GH3-TRE-Antag, antagonist mode, 1 nM T3, no GH3 cytotoxicity hit
row,Compound,AC50
1,O=C(O)c1cccc(C[C@@H]2COc3ccc(OCc4nc5cc(F)ccc5s4)cc3[C@@H]2O)c1 [CP-085958],53.1 µM
2,"O=C(N[C@@H]1N=C(c2ccccc2F)c2cccc3c2N(CC3)C1=O)c1cc2ccccc2[nH]1 [N-[(3R)-1-(2-Fluorophenyl)-4-oxo-3,4,6,7-tetrahydro[1,4]diazepino[6,7,1-hi]indol-3-yl]-1H-indole-2-carboxamide]",5.69 µM
3,Cc1c(F)c(F)c(COC(=O)[C@H]2[C@@H](/C=C(\Cl)C(F)(F)F)C2(C)C)c(F)c1F (racemic) [Tefluthrin],59.6 µM
